Assay outcomes from PubChem BioAssay.
S1P4 antag: antagonists of human S1P4 receptor. 220,000 compounds, 0.26% hits. O95977. inhibition, % at 4.98 µM. AID 1510. S1P4-expressing cells, antagonist mode, reporter read-out; in the data active = inhibition above about 29%;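 note: 0% = wells stimulated with agonist and 100% = vehicle wells without agonist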
GALR2 antag: antagonists of human galanin receptor 2 (GALR2) | O43603 | GALR2-expressing cells, antagonist mode | inhibition, % at 4 µM | 140,000 compounds, 0.39% hits | AID 828;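 note: cells stimulated with galanin 1-16 at roughly its EC80; 0% = agonist challenge control and 100% = basal control without agonist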
Target sequence (O43603 whole entry, looked up): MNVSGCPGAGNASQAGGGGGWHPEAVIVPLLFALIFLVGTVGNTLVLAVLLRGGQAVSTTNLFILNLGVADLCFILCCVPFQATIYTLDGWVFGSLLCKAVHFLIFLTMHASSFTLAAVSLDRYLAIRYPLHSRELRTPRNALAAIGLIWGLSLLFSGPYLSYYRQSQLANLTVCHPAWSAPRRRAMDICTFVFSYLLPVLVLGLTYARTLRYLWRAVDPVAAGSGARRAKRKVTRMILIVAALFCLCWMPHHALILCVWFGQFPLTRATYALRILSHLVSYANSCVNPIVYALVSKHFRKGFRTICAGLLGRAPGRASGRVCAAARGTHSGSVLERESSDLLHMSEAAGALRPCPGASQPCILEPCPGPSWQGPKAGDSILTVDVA
GALR2 agonist: agonists of human galanin receptor 2 (GALR2); AID 803; O43603; 140,000 compounds, 0.48% hits; GALR2-expressing cells, agonist activation read-out; activation, % (concentration not given with the values); in the data active = activation above about 5%, passing the limit was not always enough;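 note: 0% = vehicle buffer wells and 100% = reference agonist at full effect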
S1P4 ag: human S1P4 receptor agonism; O95977; S1P4-expressing cell line, agonist reporter assay; activation, % at 4.98 µM; 220,000 compounds, 0.35% hits; AID 1509; in the data active = activation above about 11%;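 note: 0% = DMSO vehicle and 100% = reference agonist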
S1P3 antag: blocks the human S1P3 receptor | Q99500 | CHO S1P3 NFAT-BLA reporter, FRET fluorescence, antagonist mode | inhibition, % at 4.98 µM | 170,000 compounds, 0.27% hits | AID 485;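 active = inhibition above the plate cutoff, the mean inhibition of test wells on that plate plus 3 SD, cut at about 28% in these data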;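 note: cells challenged with S1P at its EC80 of 0.8 µM; blue over green emission ratio from cleaved BLA substrate after 4 h stimulation; 0% = S1P-stimulated wells and 100% = unstimulated DMSO-only wells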
GALR2 blk conf: confirmation of human galanin receptor 2 (GALR2) antagonists. 480 compounds, 60% hits. inhibition, % at 4 µM. shares compounds with GALR2 antag. GALR2-expressing cells, antagonist mode, inhibition;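 note: cells stimulated with galanin at about its EC80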
BLA inh counter: counter-screen for GALR2 antagonists: beta-lactamase reporter inhibitors; shares compounds with GALR2 antag; CHO NFAT-BLA reporter, beta-lactamase FRET, thapsigargin-stimulated; inhibition, % at 4.2 µM; 480 compounds, 36% hits; AID 867;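 active = inhibition above the mean inhibition across tested compounds plus 3 SD, cut at about 27% in these data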;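 note: 0% = 500 nM thapsigargin stimulated wells and 100% = unstimulated BSA only wells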
S1P4 antag cf: confirmation of human S1P4 receptor antagonists; shares compounds with S1P4 antag; S1P4-expressing cell line, antagonist mode, reporter read-out; inhibition, % at 4.98 µM; 520 compounds, 71% hits; in the data active = inhibition above about 30%
S1P1 antagonist: human S1P1 antagonism as S1P4 antagonist counter-screen. 520 compounds, 37% hits. cell-based S1P1 antagonist counterscreen, inhibition. inhibition, % at 4.98 µM. shares compounds with S1P4 antag; in the data active = inhibition above about 40%;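 note: receptor stimulated with S1P near its EC80; 0% = agonist stimulated wells and 100% = vehicle only wells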
An asterisk follows results filed as active; . = not tested or not shown. In the library only some 1.3% were active in any assay of this set; here they are far more common. Cut-off read from the data, not from the text of the source, unless noted: active = inhibition above about 27%; inactive = the rest.

SMILES | S1P4 antag | GALR2 antag | GALR2 agonist | S1P4 ag | S1P3 antag | GALR2 blk conf | BLA inh counter | others
CCCCc1ccc(NC(=O)COc2ccc(C(=O)Nc3ccccc3OC)cc2)cc1 | 3 | 6 | -1 | 2 | -7 | . | .
COc1ccc(CC(=O)Nc2cccc(S(=O)(=O)N3CCCCCC3)c2)cc1OC | -16 | 28* | -1 | 1 | -2 | 16 | 9
Cc1ccc(NC2=C/C(=N/S(=O)(=O)c3cccs3)c3ccccc3C2=O)cc1C | -4 | 4 | -1 | 2 | -18 | . | .
Cc1ccc(N2NC(C)(c3cccs3)NC2=S)cc1 (stereo not drawn) | -15 | 0 | -1 | 3 | 7 | . | .
Cc1cc(/C=N/O)c(C)n1-c1cccc(Cl)c1 | 0 | . | . | 0 | -13 | . | .
CCOC(=O)c1cc2c(=O)n3ccccc3nc2n(CCCOC)c1=NC(=O)c1cccnc1 | -1 | -19 | 3 | 4 | . | . | .
CCO[C@H]1OC(C(=O)Nc2ccccc2)=C[C@@H](C)[C@@H]1CCCO | 11 | . | . | 0 | -17 | . | .
O=C(Nc1ccccc1)c1ccccc1C(=O)N1CCCCC1 | -30 | . | . | 2 | -5 | . | .
COC(=O)C1=CN(Cc2cccs2)C=C(C(=O)OC)C1c1cccc(Cl)c1 | -6 | . | . | 2 | 6 | . | .
Cn1cnc([N+](=O)[O-])c1S(=O)(=O)c1cccc(Cl)c1 | 48* | 47* | -4 | 4 | -11 | 43* | 21 | S1P4 antag cf=47*;S1P1 antagonist=63*
CC(C)OC(=O)CSc1nc2ccccc2s1 | -10 | 34* | -3 | -1 | -7 | 6 | 15
CCCCN(CC)CCCNC(=O)C1CCN(c2ncnc3c2sc2cccc(F)c23)CC1 | 1 | . | . | 0 | -12 | . | .
N#CC(C#N)=C1C=CC=CN1/C(=C\c1ccco1)C(=O)c1ccc(Br)cc1 | 9 | 65* | 0 | 2 | 3 | 68* | 68*
CC(C)NC(=O)CSc1nncn1-c1ccccc1 | -9 | 27* | -1 | 2 | -25 | 12 | 10
Cc1ccc2c(Cl)c(C(=O)Nc3cc(C)on3)sc2c1 | 2 | 29* | -2 | 1 | . | 10 | 11
O=C1Nc2ccccc2/C1=N\c1sc2c(c1C(=O)Nc1ccccc1)CCCC2 | -1 | 29* | -4 | -5 | . | 5 | -5
Nc1c(C(=O)Nc2nc3ccccc3s2)sc2nc(-c3cccs3)ccc12 | -5 | 41* | 0 | -2 | . | 49* | 49*
O=C(Nc1ccc([N+](=O)[O-])cc1)Nc1nc(-c2ccc(Cl)s2)cs1 | -25 | 32* | 1 | 1 | -9 | 38* | 20
Cc1cccc(-n2nc3c([n+]2[O-])CCc2nonc2-3)c1C | -3 | 5 | 0 | 1 | 9 | . | .
NC(=O)CSCc1nc2ccccc2s1 | 4 | 31* | -3 | 0 | . | 5 | 2
CCOC(=O)COc1c(Cl)cc(C2NC(=S)NC(c3ccccc3)=C2C(C)=O)cc1OCC (stereo not drawn) | -11 | 4 | 2 | -1 | -27 | . | .
Cc1ccc2oc3c(c(=O)c2c1)C(c1cccc(O)c1)N(c1ccccn1)C3=O (stereo not drawn) | -2 | 9 | 1 | 0 | -5 | . | .
O=c1c(O)c(-c2cccs2)oc2ccccc12 | 13 | 29* | -2 | -2 | -6 | 31* | 37*
O=C1C=CC(O)(c2cc(=O)c3c(O)cc(O)cc3o2)C=C1 | 20 | 90* | -2 | 0 | -10 | 83* | 39*
CCOC(=O)C1CCCN(C(=S)Nc2cccc(Cl)c2)C1 (stereo not drawn) | -13 | 9 | -1 | 0 | -6 | . | .
SMILES | S1P4 antag | GALR2 antag | GALR2 agonist | S1P4 ag | S1P3 antag | GALR2 blk conf | BLA inh counter | others
O=c1c2c(-c3cccs3)csc2ncn1-c1ccc(Br)cc1 | -13 | 55* | 0 | 1 | . | 13 | 8
CCOC(=O)c1ccc(N2C(=O)CC(N3CCC(O)(c4ccc(Br)cc4)CC3)C2=O)cc1 (stereo not drawn) | -1 | 30* | 5 | -3 | . | 40* | 3
Cc1cccnc1Nc1nc(-c2ccccn2)cs1 | 24 | 27* | -1 | 1 | . | 51* | 31*
COc1ccc(NC(=O)/C(Cl)=C(/Cl)S(=O)(=O)Cc2ccc(C)cc2)cn1 | 60* | 78* | 0 | 2 | . | 93* | 95* | S1P4 antag cf=116*;S1P1 antagonist=89*
CCOC(=O)/C(=N\Nc1ccc(Cl)cc1)c1csc(Nc2ccccc2)n1 | 10 | -4 | -1 | 2 | . | . | .
Cc1nc([N+](=O)[O-])c(Sc2nc3ccccc3n2C)n1Cc1ccccc1 | -6 | 31* | 0 | 1 | -10 | 23 | 6
O=C(OCn1ncc(Cl)c(Cl)c1=O)c1ccc(C(F)(F)F)cc1 | 5 | 34* | -4 | -4 | . | 43* | 12
CN(CCO)c1nc(N)c(C#N)c(CC#N)c1C#N | 5 | . | . | 2 | 1 | . | .
CC(C(=O)Nc1cc([N+](=O)[O-])ccc1Cl)N1CCN(c2ccc(O)cc2)CC1 (stereo not drawn) | -5 | 6 | -1 | 0 | 5 | . | .
COc1ccc(Cl)cc1NC(=O)C1CCCN(S(=O)(=O)c2cccc3nonc23)C1 (stereo not drawn) | -33 | 31* | -1 | 0 | . | 22 | 7
O=c1c(Cl)c(NCCCO)cnn1-c1nc2ccccc2[nH]1 | 0 | 36* | -3 | -5 | . | 42* | 37*
Cc1ccc(NC(=O)CC(O)(C(F)(F)F)C(F)(F)F)c(Br)c1 | 7 | 28* | -4 | 0 | 20 | 10 | 5
O=C1N/C(=C/c2ccc(N3CCOCC3)o2)C(=O)N1c1ccccc1 | 9 | 55* | 0 | 0 | 15 | 11 | 14
C=CCn1cc(/C=N/Nc2nc3ccccc3[nH]2)c2ccccc21 | 0 | 28* | -1 | 1 | 27 | 29* | 11
Cc1ccc[n+](CC(=O)Nc2cc(C(F)(F)F)ccc2N2CCOCC2)c1 | -21 | . | . | -1 | -12 | . | .
CC(C)(C)C(=O)Nc1cccc(-c2ncon2)c1 | 2 | . | . | -1 | -1 | . | .
CC(C)C(C)(C#N)NC(=O)CSc1nc2scc(-c3ccc(F)cc3)c2c(=O)n1Cc1ccccc1 (stereo not drawn) | -12 | 5 | 0 | -2 | -4 | . | .
Cn1c(=O)c2c(nc(SCC(=O)NCC3CCCO3)n2Cc2ccc(F)cc2)n(C)c1=O (stereo not drawn) | 1 | . | . | 0 | -7 | . | .
O=C(Oc1ccc2[nH]cc(CCN3C(=O)c4ccccc4C3=O)c2c1)c1ccco1 | -8 | 3 | -3 | -4 | 1 | . | .
O=C(CSc1nncs1)N1c2ccccc2Sc2ccccc21 | -18 | 29* | -1 | 0 | 9 | 20 | 2
O=C(NCc1cccnc1)/C(=C\c1ccc(-c2ccc(Br)cc2)o1)S(=O)(=O)c1ccccc1 | 52* | 37* | 0 | 1 | 22 | 41* | 27* | S1P4 antag cf=106*;S1P1 antagonist=64*
CCOC(=O)c1ccc(N=c2sc(C(=O)OC)cc(=O)n2Cc2ccco2)cc1 | 14 | 23 | 0 | -1 | -34 | . | .
